Test results as given in PubChem BioAssay AID1159580 (chemical genetic matrix, 2015).
About 2,000 (36%) of roughly 5,500 compounds were called active. Roughly 18% stayed inconclusive and do not appear here. Rule as the data show it: active = normalized growth mostly below about 0.91 (no sharp cut-off); inconclusive = no clear call, values can overlap the other calls; inactive = mostly above about 0.92. This is one part of the list.

Test: chemical genetic growth profiling, strain panel (AID 1159580);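 also: tested at 20 µM; growth read once vehicle control cultures reached saturation at 30 °C; 1 = growth at the plate median or of vehicle wells; lower values mean less growth of the strain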
Settings: S. cerevisiae deletion strains, growth OD

Measured: normalized growth

N.N.O=C(O)C1(C(=O)O)CCC1.[Pt+2]
inactive: locus YAL040C, strain CLN3, stronger effect = lower value 0.986 | locus YCL061C, strain MRC1 (second series), stronger effect = lower value 1 | locus YDR150W, strain NUM1, stronger effect = lower value 1 | locus YDR363W, strain ESC2, stronger effect = lower value 0.988 | locus YER002W, strain NOP16, stronger effect = lower value 1.02 | locus YMR307W, strain GAS1, stronger effect = lower value 0.984 | locus YNL175C, strain NOP13, stronger effect = lower value 0.998 | locus YNL197C, strain WHI3, stronger effect = lower value 1.04 | locus YNL224C, strain SQS1, stronger effect = lower value 1 | locus YOR083W, strain WHI5 (second series), stronger effect = lower value 0.995 | locus YPL055C, strain LGE1, stronger effect = lower value 0.998
